Assay results published in PubChem BioAssay AID602396 (The Scripps Research Institute Molecular Screening Center, 2012).
Among all 360,000 compounds or so, about 460 (0.13%) were called active. The sample as a whole holds a higher share of actives than the screen did. Unmarked numbers belong to inactive results.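 How the source made its calls: active means inhibition above the mean inhibition of all tested compounds plus 3 SD (cut at about 73% in these data); inactive means the rest.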

The compounds below were run against Nuclear receptor subfamily 5 group A member 2 (Homo sapiens) (UniProt O00482) (assay: LRH-1 (NR5A2) inverse agonists, primary screen, cell-based, luminescence, HEK293T, StAR-luciferase reporter (AID 602396;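 further: 0% = DMSO wells and 100% = reporter-only cells lacking LRH-1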)). Conditions: LRH-1 transfected, 24 h, at 3.6 µM, hits give high values.
Nuclear receptor subfamily 5 group A member 2 (Homo sapiens), sequence (O00482 whole entry, looked up): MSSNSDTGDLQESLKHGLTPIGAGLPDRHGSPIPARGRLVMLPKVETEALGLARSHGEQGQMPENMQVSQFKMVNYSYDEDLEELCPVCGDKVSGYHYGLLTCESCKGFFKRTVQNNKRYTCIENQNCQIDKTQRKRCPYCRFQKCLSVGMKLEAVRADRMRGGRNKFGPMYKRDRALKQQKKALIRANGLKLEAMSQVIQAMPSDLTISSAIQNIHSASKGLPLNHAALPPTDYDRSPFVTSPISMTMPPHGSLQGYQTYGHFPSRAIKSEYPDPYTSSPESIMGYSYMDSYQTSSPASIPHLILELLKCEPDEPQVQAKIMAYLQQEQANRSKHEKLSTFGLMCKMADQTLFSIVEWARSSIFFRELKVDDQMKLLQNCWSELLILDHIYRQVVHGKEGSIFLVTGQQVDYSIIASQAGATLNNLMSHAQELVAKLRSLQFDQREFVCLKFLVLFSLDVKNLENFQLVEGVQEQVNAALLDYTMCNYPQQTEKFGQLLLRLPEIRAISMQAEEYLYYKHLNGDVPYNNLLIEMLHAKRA

Compound | inhibition
Cn1cc(CNC(=O)c2ccc(OC3CCN(Cc4ccccn4)CC3)cc2)cn1 | 16.2%
N#Cc1ccc(CN2CCN(CC(=O)Nc3ccccc3C(=O)NC3CC3)CC2)cc1 | 9.21%
C[C@@H]1CN([C@@H](C)CO)C(=O)CCCn2cc(nn2)CO[C@H]1CN(C)S(=O)(=O)c1ccc(-n2cccn2)cc1 | 1.12%
CC(C)CCC(=O)Nc1cc(S(=O)(=O)N2CCOCC2)ccc1N1CCCC1 | 6.05%
Cc1nn(-c2ccccc2)c2c1C(=O)NC(=O)C(C)(C)C2 | 10.2%
COc1cccc2c1C(=O)c1c(O)c3c(c(O)c1C2=O)CC(O)(C(C)=NNC(=O)c1ccc(Cl)c(Cl)c1)CC3OC1CC(N)C(O)C(C)O1 (stereo unspecified) | 95.6% (active)
CC(Sc1nnc(-c2cccs2)n1C1CC1)C(=O)NCC1CCCO1 (stereo unspecified) | -12.2%
C[C@H](NC(=O)C1CCN(S(=O)(=O)c2ccccc2)CC1)C(=O)NCc1ccccc1 | -15.6%
CCN1/C(=C\c2ccc3ccccc3[n+]2CC)Sc2cc(C)ccc21 | 93.7% (active)
Cc1cccc2cc(CN(C(=O)c3cccs3)c3ccccc3)c(=O)[nH]c12 | -23.1%
Cc1cc(NC(=O)CS(=O)(=O)c2cn(C)c3ccccc23)no1 | -3.59%
CCOCCCNC(=O)C(NC(=O)c1ccc(=O)[nH]c1)c1ccc(Cl)cc1 (stereo unspecified) | 11.9%
CCc1ccc2[nH]c(=O)c(Cc3ccccc3)c(O)c2c1 | 10.4%
Cc1cc(C(=O)NNC(=O)CCC2CCCCC2)c(C)o1 | 2.29%
Cc1cc(N2CCCC2=O)cc(C)c1S(N)(=O)=O | 7.43%
COC1(C2=NCCN2)COc2ccccc2O1 (stereo unspecified) | 15.1%
O=C(COC(=O)c1ncc(Cl)c(Cl)c1Cl)NCc1cccs1 | -2.02%
CC1(C)CC(=O)C=C(c2ccc3ncccc3c2)C1 | 47.8%
CCOC1CCCCC1NS(=O)(=O)c1ccc(Cl)cc1 (stereo unspecified) | 5.98%

Compound | inhibition
O=C(Nc1ccccc1N1CCOCC1)c1ccc(OCc2cscn2)cc1 | 3.78%
C=CCn1c2ccccc2c2nnc(SCc3[nH]c(=O)[nH]c3C(=O)CCCCC(=O)OCC)nc21 | 9.39%
COCCNC(=O)C1CCN(S(=O)(=O)c2ccc3c(c2)OCCO3)CC1 | 8.61%
OCCCNc1nccc(-c2cc(Nc3cccc(Cl)c3)ncn2)n1 | 96.8% (active)
CCOC(=O)N1CCN(S(=O)(=O)c2cc3c(cc2C)NC(=O)CO3)CC1 | 12.8%
CCOc1ccc(Br)cc1S(=O)(=O)Nc1cccc(S(=O)(=O)N(CC)CC)c1 | -37.2%
Cc1cnc(C(=O)Oc2cccc(Cl)c2Cl)cn1 | 10.5%
O=C(O)C1=C(C(=O)O)C2CCC1C2 | -20.2%
CC(=O)c1cnc(SCC(=O)O)nc1C | -8.72%
CCn1c(C)nc2c1C(=O)c1ccccc1C2=O | -4.55%
CCn1nc(C)cc1C(=O)N1CCCC(C(=O)c2cccc(OC)c2)C1 (stereo unspecified) | 6.22%
COc1ccc(SC[C@H](Cc2ccccc2)N2CCN(CCc3ccccc3)CCC2=O)cc1 | -6.85%
CC(C)Nc1nc(NCCOc2ccccc2Cl)c2sccc2n1 | 18.8%
COCCn1c(C)cc(C(=O)COC(=O)CNC(=O)c2ccco2)c1C | 5.6%
CCN(CC)S(=O)(=O)c1ccc(OC)c(NC(=O)CCc2c(C)noc2C)c1 | 8.03%
COc1cc(S(=O)(=O)N2CCN(C(=O)C3CC3)CC2)ccc1NC(C)=O | 9.23%
CCCn1c(C)cc(C(=O)COC(=O)c2c(C)nn(-c3ccccc3)c2C)c1C | 7.52%
CC(C)c1ccc(NC(=O)C2CCCN(S(=O)(=O)c3cccnc3)C2)cc1 (stereo unspecified) | -1.1%
C=CCn1c(C)cc(C2=NNC(=NCC)SC2)c1C | 84.2% (active)

Compound | inhibition
O=C(NCCOc1cccnc1)c1ccc(OC2CCN(Cc3ccccn3)CC2)cc1 | 90.4% (active)
O=C(Nc1cc(-c2ccccc2)nn1-c1ccccc1F)c1ccc([N+](=O)[O-])cc1 | -5.47%
CC(=O)N1CCSc2ccc(S(=O)(=O)N3CCC(C)CC3)cc21 | 2.83%
COc1ccc(NS(=O)(=O)c2ccc(O)c(C(=O)OCC(=O)NC3CCCCC3)c2)cc1 | 0.7%
Cc1ccn2c(=O)nc(SCC(=O)NCc3ccc4c(c3)OCO4)nc2c1 | -9.89%
O=C(NC1CCC(O)CC1)c1ccccc1OCc1ccc(F)cc1 (stereo unspecified) | 21.9%
CCN(C(=O)COC(=O)CCC(=O)c1cccs1)C1CCCCC1 | 4.1%
N=c1ccn(CC(=O)NC(N)=O)c2ccccc12 | 19.2%
CCC(c1nnnn1-c1ccc2c(c1)OCCO2)N1CCN(c2ccc(C(F)(F)F)cn2)CC1 (stereo unspecified) | -0.51%
Nc1nc(SCC(=O)NNc2c(Cl)cc(Cl)cc2Cl)n[nH]1 | 14.2%
C/C=C(/C)C(=O)O[C@@H]1c2cc3c(c4c2[C@@]2(CO4)C(=O)C(OC)=C(OC)C=C2C[C@@H](C)[C@H]1C)OCO3 | 8.2%
CCc1ccccc1N1CN(Cc2ccco2)CNC1=S | -20.8%
Cc1ccc(-c2ccnc3nc(Sc4ncc(C(F)(F)F)cc4Cl)nn23)cc1 | -3.99%
COC(=O)Cc1cnc(NC(=O)CSc2nc(C(C)C)cc(=O)[nH]2)s1 | 7.32%
CC(=O)N1CCC(C(=O)OCc2ccc(Cl)cc2)(c2ccccc2)CC1 | -12.7%
CC(=O)Nc1sc2c(c1C(c1cccc(F)c1)N1CCN(CCO)CC1)CCCC2 (stereo unspecified) | 5.02%
COc1ccc(NC(=O)c2cccc3c2C(=O)N(CC2CCCO2)C3)cc1OC (stereo unspecified) | -15.8%
COc1ccccc1-c1oc2ccccc2c1C#CCCCCO | -10.4%
